Results reported in ChEMBL document CHEMBL4513216, “Probing the Open Global Health Chemical Diversity Library for Multistage-Active Starting Points for Next-Generation Antimalarials” (ACS Infect Dis, 2020).
The whole screen tested about 68,000 compounds, of which about 2,700 (4%) showed an effect of 50% or more. The full list was thinned out, with strong results kept by preference.

The molecules below were run on Plasmodium berghei (assay: Screen against P. berghei liver stage (PbLuc), transformed with Luciferase, at 2uM). Conditions: tested at 2 uM.
Format: functional, HepG2

| Structure (SMILES) | INHIBITION |
| --- | --- |
| Cc1cc(N(C)C)nc(N2CC(n3cccn3)C2)n1 | 35.46% |
| Cc1ccc(NC(=O)N(CCO)CCO)c(OCc2ccccc2)c1 | 68.73% |
| Cc1cc2nc(-c3cn(C4CCNCC4)nn3)[nH]c2cc1C | 28.14% |
| C[C@@H]1CN(c2nc3c(cc2C(N)=O)CCC3)CC[C@@]1(O)C1CCC1 | 2.79% |
| CCc1c(C(=O)N2CCOC(C)(C)C2)cnn1-c1ccccn1 | 61.63% |
| Cc1noc(C)c1-c1cccc(C2CCCNC2)n1 (stereo unspecified) | 29.48% |
| CC(C)c1nnc2n1CCN(Cc1ncc(-c3ccccc3)o1)C2 | -58.75% |
| Cc1ccc2c(c1)C(=O)NCC1(CCN(C(=O)c3csc(C)c3)CC1)O2 | 38.75% |
| Cc1cc(C)c2c(N3CCC(C(=O)N4CCCC4)CC3)ncnc2n1 | 36.74% |
| CC(=O)N1CCN(C(=O)CN2CCCC2c2c(C)nn(C)c2C)CC1 (stereo unspecified) | 60.6% |
| Cn1ccc2c(ccn2CC(=O)Nc2ccc(Br)cc2)c1=O | 0.5% |
| Cc1ccc(C(=O)N2CCC[C@@H]2Cn2nnc3c(O)nc(C)nc32)cc1 | -15.93% |
| CNC(=O)[C@@H](C1CC1)N1CCC[C@H]1C(=O)NCC(C)C | 40.28% |
| Fc1cccc(CN2CCOCC3(CCN(C4CCOCC4)C3)C2)c1 (stereo unspecified) | 30.29% |
| O=C1CCC2(CCCN(Cc3ccccc3F)C2)N1CC1CC1 (stereo unspecified) | 70.48% |
| NC(=O)C1CCN(C(=O)NCc2ccccc2-n2cccn2)C1 (stereo unspecified) | 32.41% |
| CN(Cc1ccc(Cl)s1)C(=O)Cn1nc(-c2ccc(F)cc2)oc1=O | 14.82% |
| C[C@@H]1CN(Cc2nc(C(N)=O)no2)CC[C@@]1(O)C1CCOCC1 | 26.14% |
| COc1ncccc1CNC(=O)NC(C)Cn1cccn1 (stereo unspecified) | 31.7% |
| COCC(=O)NCCn1ccc2c(OC)cccc21 | 50.32% |
| CCSc1cc(C(=O)NCc2ccc(C(=O)NC)cc2)ccn1 | 19.48% |
| CCc1nc(CS(=O)(=O)Cc2noc(C3CC3)n2)cs1 | -18.58% |
| O=C(c1ccc(F)c(F)c1)N1CCC[C@]2(C[C@@H](OCC3CC3)CO2)C1 | 13.04% |

| Structure (SMILES) | INHIBITION |
| --- | --- |
| COCC(=O)N1CCN(S(=O)(=O)c2ccccc2)[C@H]2CS(=O)(=O)C[C@H]21 | 15.75% |
| Cc1cc(C)cc(-c2cc(C3CCOC3)c(C#N)c(N)n2)c1 (stereo unspecified) | 59.27% |
| CC(C)CCN1C[C@@H]2C[C@H](C(=O)Nc3cccnc3)[C@H](C1)O2 | 26.76% |
| COC(=O)C1CN(CC(=O)Nc2cc(F)ccc2F)c2ccccc21 (stereo unspecified) | 16.95% |
| Cc1cccc2[nH]c(-c3cn(C4CCNCC4)nn3)nc12 | 57.92% |
| Cc1csc(NC(=O)CN(C)CC2CCCN2c2cccnn2)n1 (stereo unspecified) | 9.17% |
| O=C(CS(=O)(=O)C1CCCC1)NC1CCCc2cc(OC(F)F)ccc21 (stereo unspecified) | 14.88% |
| O=C1CC(c2ccc(O)cc2)c2c(n3ccsc3nc2=O)N1 (stereo unspecified) | 37.87% |
| Cc1noc(C(C)C)c1C(=O)NCc1ccc2c(c1)OCCO2 | 56.02% |
| Cc1ncccc1NC(=O)C1=NOC2(CCN(Cc3nccs3)C2)C1 (stereo unspecified) | 16.87% |
| CC(C)OCCOCc1cccc(NC(=O)NCCn2ccnc2)c1 | 3.85% |
| Cc1ccc(-n2ccnc2-c2cn(C3CCNCC3)nn2)c(Cl)c1 | 36.26% |
| Cc1cc(CN2CCOC(CN(C)C)C2)no1 (stereo unspecified) | 16.64% |
| CN(C)CCN1CC(C(=O)NCc2cn3cccnc3n2)CC1=O (stereo unspecified) | 11.37% |
| Cn1cc(CN2CC[C@H](O)[C@@H]2Cc2ccncc2)cn1 | 23.94% |
| CCCc1cc(NCCCC2CCOC2)n2nccc2n1 (stereo unspecified) | 26.35% |
| Cc1nn(C)c(C)c1C1CCCN1Cc1cccc(OCC(N)=O)c1 (stereo unspecified) | 35.94% |
| O=C(c1ccncc1)N1CCCn2c(CN3CCCC3)nnc2C1 | 23.14% |
| COc1ccc(CC(=O)N2CCN(Cc3ccco3)C[C@@H]2C)cc1 | 19.69% |
| CN(C)c1cc(C(=O)NCC2(c3cccc(F)c3)CCOCC2)ccn1 | 15.38% |
| CC(C)(CN1CCC(Cc2ccc(CO)cc2)C1)N1CCOCC1 (stereo unspecified) | -57.88% |
| Cc1n[nH]c(CN2CCN(c3ncnc4scc(C)c34)CC2)c1Cl | 74.18% |
| O=C(O)c1nnn(Cc2cccc(C(F)(F)F)c2)c1-c1cccnc1 | 39.9% |

| Structure (SMILES) | INHIBITION |
| --- | --- |
| COC(=O)NCC(=O)NCC(C)(C)c1cccc(Br)c1 | 19.07% |
| Cn1ccc(C(=O)N2CCCC2c2cc[nH]n2)n1 (stereo unspecified) | 16.43% |
| Cc1cnn(CCC(=O)N2CCN(C(=O)C3CC3)[C@@H]3CS(=O)(=O)C[C@@H]32)c1 | 59.94% |
| Cc1cccc(CN2CCc3nnc(CN4CCCC4=O)n3CC2)n1 | -43.47% |
| COCCN(C(=O)c1cc(C)no1)c1ccc(C#N)cc1 | -43.03% |
| CCCS(=O)(=O)N1CCC2(CCN(Cc3cccc(F)c3)C2=O)C1 (stereo unspecified) | -25.61% |
| CCN(C)C[C@@H]1CN(S(=O)(=O)c2ccc(C#N)cc2)C[C@@H]1CO | 14.82% |
| Cc1nc(CN2CCC(C(=O)O)(n3ccc(-c4ccco4)n3)CC2)co1 | -26.72% |
| Cc1nc(CN(C)C(=O)c2ccc(Cn3cnnn3)cc2)cs1 | 21.57% |
| c1cc(-c2cnccn2)cc(-c2ccn(CCN3CCCCC3)n2)c1 | 11.33% |
| CC(C)N1CCC(C(=O)N2CCC(C(O)c3nccn3C)CC2)CC1 (stereo unspecified) | 6.4% |
| CN(Cc1ccsc1)C(=O)Nc1ccc(S(C)(=O)=O)cc1 | -12.75% |
| c1ccc(-c2nc(CN3CCCC(Cn4cncn4)C3)cs2)cc1 (stereo unspecified) | -37.28% |
| O=C(CCn1cncn1)N1C[C@@H]2CC[C@H]1CN(Cc1cccnc1)C2 | 44.37% |
| Cc1ccc(Oc2c(F)cccc2OC[C@@H](N)CC(C)C)cc1 | 16.01% |
| CO[C@H]1CCN(C(=O)c2ccsc2)[C@@H]2CN(CC3CC3)C[C@H]12 | -1.45% |
| N#Cc1cccc(C(=O)N2CCCC(O)(CO)CC2)c1 (stereo unspecified) | 16.82% |
| Cc1ccc(-c2cnc(CCC(=O)NCCN3CCOCC3)o2)cc1C | 59.03% |
| COC[C@@]12CCC[C@@H]1CN(C(=O)Cc1ccco1)C2 | 53.08% |
| CNC(=O)c1ccc(NC(=O)NC(C)c2cc(C)oc2C)c(C)c1 (stereo unspecified) | 41.05% |
| COCCO[C@H]1CCN(C(=O)c2ccno2)[C@H]1Cc1cnn(C)c1 | 1.02% |
| Cc1nn(C)c2c(=O)n(C)c(NCC3CCCO3)nc12 (stereo unspecified) | 37.45% |
| CCc1nccn1C1CCCN(C(=O)c2ccc3nncn3c2)C1 (stereo unspecified) | -32.49% |

| Structure (SMILES) | INHIBITION |
| --- | --- |
| Cc1ccc(NS(=O)(=O)C=c2[nH]c(=O)n3cccc3c2=O)cc1 | -68.56% |
| Cc1cc(C)n(CC2CN(Cc3nc(C4CC4)no3)CCO2)n1 (stereo unspecified) | 37.31% |
| Cc1cc(C)n(CC2CCCN2C(=O)c2cccc3c2OCCO3)n1 (stereo unspecified) | 50.75% |
| Cc1ccc([C@@H]2CN(C(=O)c3cc[nH]c3)C[C@H]2NC(=O)C2CC2)cc1 | -12.67% |
| CCOC(=O)N1CCN(C(=O)C2Cc3ccccc3CN2C)CC1 (stereo unspecified) | -55.24% |
| COC(=O)CN(C(=O)c1ccc(Cl)o1)c1cccc(F)c1 | 34.65% |
| Cc1oc(CN(C)C(=O)c2ccc(C(F)(F)F)cc2)cc1C(=O)O | 40.4% |
| CN(CCCNC(=O)NCc1ccncc1)CC(F)(F)F | 21.71% |
| CCOc1ncccc1NC(=O)Nc1c(C)nn(C(C)C)c1C | -10.87% |
| CCCN1CCN(C(=O)c2scnc2C)CC1 | -21.84% |
| COc1ccc(C(O)CN2CC(n3nc(C)cc3C)C2)cc1 (stereo unspecified) | -1.02% |
| COC(=O)[C@H](C)NC(=O)c1nc(C2CC2)n(-c2ccccc2Cl)n1 | 13.65% |
| CCCc1cc(NC2CCc3nc(C(C)C)nn3C2)n2ncnc2n1 (stereo unspecified) | -43.09% |
| Cc1c(C(=O)N[C@@H]2CC[C@@H](N3CCCC3)[C@@H]2O)[nH]c2ccc(F)cc12 | 30.96% |
| Cc1c(C)c(C)c2[nH]c(-c3cn(C4CCNCC4)nn3)nc2c1C | 52.66% |
| CCn1ccnc1CN(C)Cc1nc(Cc2ccccc2F)no1 | 36.34% |
| CNC(=O)CC1CCN(C(=O)NCc2coc3ccccc23)CC1 | 53.81% |
| COc1ccc(-c2nc(C3CCNCC3)cc3c2ncn3C)cc1 | -0.45% |
| CCCN1C[C@@H]2CC[C@H]1CN(Cc1ccc(-n3cccn3)cc1)C2 | 47.25% |
| O=C(CN1CCCC1c1nc2cc(F)ccc2[nH]1)NCc1ccccn1 (stereo unspecified) | 57.75% |
| O=C(Nc1ccccc1-c1ccccc1)N1C[C@@H]2CNC[C@]2(C(=O)O)C1 | 14.54% |
| CCc1ncc2c(n1)CN(c1nnc(C)c(C)c1C#N)CC2 | 23.43% |
| CS(=O)(=O)Cc1ccc(CNC(=O)c2cccnc2O)cc1 | -4.5% |

| Structure (SMILES) | INHIBITION |
| --- | --- |
| Cc1ccc(CNC(C)c2ccc3[nH]c(=O)[nH]c3c2)s1 (stereo unspecified) | 74.87% |
| CC(C)=CCN1CCN(C(=O)CSc2ccccn2)[C@H]2CS(=O)(=O)C[C@H]21 | 64.9% |
| CC(C)C[C@@H](CO)n1cc(-c2cnc(-c3ccco3)nc2)nn1 | -39.9% |
| c1cncc(COCc2nnc3n2CCN(Cc2ccco2)C3)c1 | -8.22% |
| O=C(c1cc(Cl)c[nH]1)N1CCN(CCc2ccccn2)CC1 | -5.61% |
| CC(C)c1cc(C2CCCN2C(=O)CN2C(=O)OC(C)(C)C2=O)no1 (stereo unspecified) | 64.74% |
| CC(Cc1ccccc1F)NC(=O)CCC1=NC(=C2N=CN=N2)NO1 (stereo unspecified) | 24.12% |
| Cc1csc(N2CCN(C(=O)C(C)n3cncn3)CC2)n1 (stereo unspecified) | 4.18% |
| COc1cc2c(cc1C(=O)N1CC(c3ccncc3)C1)CCC2 | 51.96% |
| CC(C)N1CCCn2nc(C(=O)NCCc3ccccn3)cc2C1 | -31.6% |
| O=C(C1CN(CC2CC2)CC12CCOCC2)N1CCCC1 (stereo unspecified) | 31.41% |
| Cc1cccc(C2CCCN2C(=O)CN(C)S(C)(=O)=O)c1C (stereo unspecified) | -73.81% |
| CC(NCc1nnc2n1CCCC2)c1nc(-c2cccs2)no1 (stereo unspecified) | 26.14% |
| Cc1ccccc1[C@@H]1CN(CCCS(=O)(=O)N(C)C)C[C@H]1C(=O)O | 52.3% |
| O=C(OC1CCC1)c1ncccc1C(F)(F)F | 46.63% |
| O=C(NCCCO)C1(N2CCCCC2)Cc2ccccc2C1 | -118.83% |
| CN(C)C(=O)[C@@H]1C[C@@H]2CCN(Cc3ccncc3)C[C@@H]2O1 | 37.6% |
| Cc1cnc(CN(Cc2cccc(O)c2)CC2CC2)cn1 | -14.45% |
| O=C(Nc1cccc2c1CCCC2)c1cccnc1N1CCCNCC1 | 65.7% |
